Many of the other results were omitted from the sample, so hits are more common in it than they were.
IDE exosite FP: exo-site inhibitors of human insulin-degrading enzyme; P14735; purified IDE, FL-6b probe fluorescence polarization; hits give low values; z-score at 20 µM; hit rate 6.3% among 17,000; AID 1259349;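 active means z-score of -3 or lower, meaning strong loss of probe binding signal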;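 further: His-tagged human IDE residues 42-1019 made in E. coli with 30 nM FL-6b probe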
Target sequence (P14735 42-1019 limits assumed): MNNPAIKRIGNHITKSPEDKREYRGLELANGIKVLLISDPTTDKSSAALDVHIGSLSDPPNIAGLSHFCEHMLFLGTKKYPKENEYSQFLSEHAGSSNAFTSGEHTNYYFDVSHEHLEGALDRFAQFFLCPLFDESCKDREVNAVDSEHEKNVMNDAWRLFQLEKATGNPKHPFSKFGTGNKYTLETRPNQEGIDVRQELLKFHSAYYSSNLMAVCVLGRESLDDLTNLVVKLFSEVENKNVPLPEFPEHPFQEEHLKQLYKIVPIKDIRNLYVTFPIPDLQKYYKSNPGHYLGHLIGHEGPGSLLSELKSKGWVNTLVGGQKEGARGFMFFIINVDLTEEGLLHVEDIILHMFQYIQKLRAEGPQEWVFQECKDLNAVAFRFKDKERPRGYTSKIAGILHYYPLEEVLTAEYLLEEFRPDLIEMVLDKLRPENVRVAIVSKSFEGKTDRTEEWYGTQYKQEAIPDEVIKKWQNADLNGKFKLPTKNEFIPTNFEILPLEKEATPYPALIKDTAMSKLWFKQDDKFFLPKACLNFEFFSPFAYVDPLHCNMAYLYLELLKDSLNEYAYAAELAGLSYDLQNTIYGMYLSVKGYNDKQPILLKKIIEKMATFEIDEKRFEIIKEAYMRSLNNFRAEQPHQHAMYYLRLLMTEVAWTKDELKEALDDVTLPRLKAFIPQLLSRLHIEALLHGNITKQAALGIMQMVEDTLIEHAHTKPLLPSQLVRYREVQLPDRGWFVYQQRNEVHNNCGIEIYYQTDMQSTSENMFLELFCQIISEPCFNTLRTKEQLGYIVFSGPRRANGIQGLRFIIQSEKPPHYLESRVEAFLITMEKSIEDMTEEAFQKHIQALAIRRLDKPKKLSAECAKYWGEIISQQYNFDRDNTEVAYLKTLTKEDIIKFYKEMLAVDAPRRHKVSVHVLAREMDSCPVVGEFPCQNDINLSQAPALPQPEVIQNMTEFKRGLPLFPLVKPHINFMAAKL
Numbers without * were called inactive.

SMILES	IDE exosite FP
N#Cc1cccc(-c2ccc3c(c2)[C@H]2[C@H](CCN2C(=O)CN2CCOCC2)[C@H](CO)N3)c1	0.748
C[C@@H](NC(=O)[C@@H]1[C@@H](CO)[C@@H]2Cn3c(ccc(-c4ccccc4)c3=O)[C@@H]2N1C)c1ccccc1	1.18
C/C=C/c1ccc([C@H]2[C@@H](CO)N(S(C)(=O)=O)[C@@H]2CN(CC)C(C)=O)cc1	0.534
COc1ccccc1-c1ccc([C@H]2[C@@H](CO)N3CCCCN(Cc4ccncc4)C[C@H]23)cc1	-8.86*
O=C(N[C@H]1CC[C@@H](CCNS(=O)(=O)c2ccc(F)cc2)O[C@@H]1CO)C1CCC1	2.33
O=C(Nc1ccccc1)N1CCCCN2[C@H](CO)[C@H](c3ccc(-c4ccncc4)cc3)[C@H]2C1	2.57
CC(=O)NC[C@@H]1[C@H](c2ccc(-c3cccnc3)cc2)[C@H](CO)N1C(=O)C1CC1	1.33
CCC(=O)Nc1ccc2c(c1)C(=O)N(C)C[C@@H](OC)[C@@H](C)CN(Cc1nccs1)[C@@H](C)CO2	-0.344
Cc1ccccc1-c1ccc([C@@H]2[C@@H](CO)N3CCCCN(C(=O)Nc4ccc(F)cc4)C[C@H]23)cc1	1.81
COc1cc(CN2C[C@@H]3N[C@H](C2)C3c2ccc(-c3ccc(C#N)cc3)cc2)cc(OC)c1 (stereo not given in full)	-0.741
CCC(=O)N1[C@H](CO)[C@@H](c2ccccc2)C12CN(C(=O)CN1CCOCC1)C2	0.552
CO[C@H]1CN(C)C(=O)c2ccc(NC(C)=O)cc2OC[C@H](C)N(Cc2cccc(F)c2)C[C@@H]1C	-0.0137
Cc1cccc(-c2ccc([C@H]3[C@@H](CO)N4CCCCN(S(=O)(=O)c5ccccc5F)C[C@@H]34)cc2)c1	-0.0513
Cc1ccccc1S(=O)(=O)N1[C@H](C#N)[C@H](c2ccc(-c3ccccc3)cc2)[C@@H]1CO	1.56
CO[C@H]1CN(C)C(=O)c2cc(NC(=O)C3CC3)ccc2OC[C@H](C)N(Cc2cc(F)ccc2F)C[C@@H]1C	0.302
CCC(=O)N1CC(=O)N2[C@H](C1)[C@@H](c1ccc(C#CCc3ccccc3)cc1)[C@@H]2CO	-2.54
O=C(CN1CCOCC1)N1CC(=O)N2[C@H](CO)[C@H](c3ccc(/C=C/c4ccccc4)cc3)[C@@H]2C1	-8.67*
N#C[C@@H]1[C@H](c2ccc(C3=CCCC3)cc2)[C@H](CO)N1C(=O)C1CCOCC1	4.27
COc1cccc(CN2CCCCN3[C@H](CO)[C@H](c4ccc(-c5cccc(C#N)c5)cc4)[C@@H]3C2)c1	0.952
CCC(=O)N1CC2(C1)[C@@H](c1ccc(-c3ccccc3C)cc1)[C@@H](CO)N2C(=O)CC	-2.82
OC[C@H]1[C@@H](c2ccc(-c3cccc(F)c3)cc2)[C@@H]2CN(Cc3cncnc3)CCCCN12	0.0138
COCC(=O)NC[C@H]1N[C@H](CO)[C@@H]1c1ccc(-c2ccccc2F)cc1	-3.08*
COCC#Cc1ccc([C@@H]2[C@H](CO)N3C(=O)CN(C(=O)c4cccnc4)C[C@@H]23)cc1	2.03
CN(C)CC#Cc1ccc([C@@H]2[C@@H](CO)N3CCCCN(C(=O)NC4CCCC4)C[C@@H]23)cc1	4.4
CCCC#Cc1ccc([C@@H]2[C@@H](CO)N3CCCCN(Cc4ccncc4)C[C@H]23)cc1	3.3
SMILES	IDE exosite FP
CCC(=O)N1CC(=O)N2[C@H](CO)[C@@H](c3ccc(C#CCc4ccccc4)cc3)[C@@H]2C1	-0.778
CCC(=O)N1CCCCN2[C@H](CO)[C@@H](c3ccc(C#Cc4ccccc4)cc3)[C@H]2C1	-3.89*
Cc1ccccc1-c1ccc([C@@H]2[C@@H](CO)N3CCCCN(S(=O)(=O)c4cn(C)cn4)C[C@H]23)cc1	-2.25
OC[C@H]1[C@H](c2ccc(C#Cc3ccccc3F)cc2)[C@@H]2CN(Cc3cncnc3)CCCCN12	-2.3
N#Cc1ccc(-c2ccc([C@@H]3[C@@H](CO)N4C(=O)CNC[C@@H]34)cc2)cc1	0.643
CCCC#Cc1ccc([C@H]2[C@@H](CO)N3CCCCN(Cc4ccncc4)C[C@H]23)cc1	-1.62
COc1ccc(-c2ccc([C@H]3[C@@H](CO)N4CCCCN(CC5CCOCC5)C[C@H]34)cc2)cc1	-0.348
O=C(c1cccnc1)N1CC(=O)N2[C@H](CO)[C@@H](c3ccc(-c4cccnc4)cc3)[C@H]2C1	0.232
Cc1cccc(-c2ccc(C3[C@@H]4CN(C(=O)Nc5ccc(F)cc5)C[C@H]3N4)cc2)c1 (stereo not given in full)	-0.362
CCCC#Cc1ccc([C@@H]2[C@H](CO)N3C(=O)CN(C(=O)c4cccnc4)C[C@@H]23)cc1	0.553
O=C(c1cnccn1)N1CC(=O)N2[C@H](CO)[C@@H](c3ccc(-c4cccc(F)c4)cc3)[C@@H]2C1	-3.68*
COCC#Cc1ccc([C@H]2[C@H](CO)N3C(=O)CN(C(=O)Nc4cc(F)ccc4F)C[C@@H]23)cc1	-0.882
CCC(=O)N1C[C@H](O)COC[C@H]2O[C@@H](CC(=O)NCc3ccc(Oc4ccccc4)cc3)CC[C@@H]21	-1.07
CS(=O)(=O)N1[C@@H](C#N)[C@@H](c2ccc(C#CC3CC3)cc2)[C@@H]1CO	4.67
COc1ccccc1-c1ccc(C2[C@H]3CNC[C@@H]2N3C(=O)Nc2ccccc2Cl)cc1 (stereo not given in full)	-3.24*
COc1ccccc1-c1ccc([C@H]2[C@H](CO)N3CCCCN(C(=O)c4cccnc4)C[C@@H]23)cc1	-1.32
O=C(NC1CCCC1)[C@@H]1[C@@H](CO)[C@@H]2Cn3c(ccc(C4=CCCCC4)c3=O)[C@H]1N2CC1CC1	0.17
O=C(Cc1ccccc1)N1CC(=O)N2[C@H](C1)[C@@H](c1ccc(-c3cccc(F)c3)cc1)[C@@H]2CO	-3.51*
COc1ccc(S(=O)(=O)N2CCCCN3[C@H](C2)[C@H](c2ccc(C#CC4CC4)cc2)[C@@H]3CO)cc1	1.63
CN(C)C(=O)c1cccc(-c2ccc(C3[C@H]4CNC[C@@H]3N4C(=O)Nc3cccc(Cl)c3)cc2)c1 (stereo not given in full)	-0.236
Cn1cnc(S(=O)(=O)N[C@@H]2CC[C@H](CC(=O)NCC3CCCCC3)O[C@@H]2CO)c1	0.985
O=C(NC1CCCCC1)N1CC(=O)N2[C@H](CO)[C@H](c3ccc(-c4cccc(F)c4)cc3)[C@H]2C1	-12.7*
O=C(c1ccccc1F)N1CC(=O)N2[C@@H](CO)[C@H](c3ccc(-c4ccc(F)cc4)cc3)[C@@H]2C1	1.28
OC[C@@H]1[C@H](c2ccc(-c3ccncc3)cc2)[C@@H]2CN(Cc3ccccn3)CCCCN12	4.1
O=C(Nc1ccccc1F)N1CC(=O)N2[C@@H](CO)[C@@H](c3ccc(C#Cc4ccc(F)cc4)cc3)[C@@H]2C1	0.599
SMILES	IDE exosite FP
CN1C(=O)c2cc(NC(=O)Cc3cccs3)ccc2OC[C@@H]2O[C@@H](CC(=O)NCCc3ccncc3)CC[C@@H]21	-0.0877
C[C@H]1CCCCO[C@@H](CN(C)C(=O)CCCN(C)C)[C@@H](C)CN([C@@H](C)CO)C(=O)c2cc(NS(=O)(=O)c3ccc(Cl)cc3)ccc2O1	0.0315
c1ncc(-c2ccc(C3[C@@H]4CN(Cc5cocn5)C[C@H]3N4)cc2)cn1 (stereo not given in full)	3.74
OC[C@@H]1[C@H](c2ccc(/C=C/c3ccccc3)cc2)[C@@H]2CN(Cc3cccnc3)CCCCN12	-5.18*
COc1ccc(C#Cc2ccc([C@@H]3[C@H]4CN(Cc5ccncc5)CCCCN4[C@H]3CO)cc2)cc1	4.88
Cc1noc(C)c1NC(=O)Nc1ccc2c(c1)C(=O)N(C)[C@H]1CC[C@@H](CC(=O)N[C@@H]3CCN(Cc4ccccc4)C3)O[C@H]1CO2	0.416
CCC(=O)N1CC(=O)N2[C@@H](CO)[C@H](c3ccc(-c4cccnc4)cc3)[C@@H]2C1	1.38
O=C(Cc1ccccn1)N1CC(=O)N2[C@H](CO)[C@@H](c3ccc(C#CC4CCCCC4)cc3)[C@H]2C1	-0.35
O=C(c1ccccc1F)N1CC(=O)N2[C@H](C1)[C@H](c1ccc(C#Cc3ccccc3)cc1)[C@@H]2CO	-3.36*

Assay outcomes: PubChem, Broad Institute
